Source: PubChem (several laboratories)
The list is not random: actives were taken first. Their share in the collection is about 4.4%.
NFkB transloc inh: blocks IL-1B driven NFkB nuclear translocation in HUVEC cells; HUVEC IL-1B NFkB p65 nuclear translocation imaging; inhibition, % at 2 µM; hit rate 0.43% among 94,000; AID 796;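 active = inhibition above about 30% together with a positive call from visual inspection of the well image, limit read from the data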;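 note: nuclear over cytoplasmic p65 intensity ratio measured by imaging; 0% = IL-1B stimulated DMSO wells and 100% = unstimulated DMSO wells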
IL1B cytotox: toxic to HUVEC cells under IL-1B stimulation. HUVEC cell count loss, Hoechst imaging, IL-1B stimulated. cell count reduction, % at 2 µM. hit rate 0.41% among 94,000. AID 845;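 active = cell count reduction more than 3 SD above the screen-wide mean, cut at about 70% in these data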;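 note: normalized per plate to untreated control cells as the no-loss baseline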
NFkB transloc pot: enhances IL-1B driven NFkB nuclear translocation | HUVEC IL-1B NFkB p65 nuclear translocation imaging | activation, % at 2 µM | hit rate 0.3% among 94,000;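 active = activation above 40%, about the mean plus 3 SD, also judged a hit on visual image review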;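 note: percent activation is computed from the nuclear over cytoplasmic p65 intensity ratio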
Cav3 T inh: human Cav3.2 channel inhibition, primary screen; O95180; Cav3.2-expressing cells, Fluo-4 calcium fluorescence FDSS; stronger effect = lower value; B-score at 10 µM; hit rate 4% among 100,000; AID 449739;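 active = single-dose well whose peak fluorescence ratio is a statistical outlier from its plate by either plate-standardised score or position-corrected B-score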
* hit, by the source's call; / = no result given.

SMILES | NFkB transloc inh | IL1B cytotox | NFkB transloc pot | Cav3 T inh
O=C(c1ccco1)N1CCN(c2ncnc3c2nnn3Cc2ccccc2Cl)CC1 | 3.6 | 19.6 | -3.6 | 0.485
Cc1nonc1OCC(C)(COc1nonc1C)NC(=O)c1ccccc1 | -7.4 | -14.3 | 7.4 | -0.478
COc1ccc(N2CCN(c3cc(=O)n(Cc4ccc(F)cc4)c(=O)[nH]3)CC2)cc1 | / | / | / | -4.93*
Cc1sc2nc(CN(C(=O)c3cccs3)C3CCCC3)[nH]c(=O)c2c1C | 5.3 | -2.8 | -5.3 | -4.8*
O=c1c2ccccc2nc(SCc2nc(-c3ccccc3)no2)n1-c1ccc(F)cc1 | / | / | / | -4.51*
CC(C)C[C@H](NC(=O)c1[nH]cnc1C(=O)Nc1ccccc1)C(=O)OC(C)(C)C | / | / | / | 1.58
Cc1ccc(C(=O)CC2(O)C(=O)N(CCc3ccccc3)c3ccc(Br)cc32)o1 (stereo not drawn) | -1.1 | -10.7 | 1.1 | -7.13*
c1ccc(CN(Cc2ccco2)C(c2ccncc2)c2nnnn2C2CCCC2)cc1 (stereo not drawn) | -26.0 | -16.0 | 26.0 | -2.91
CCNc1nc(NCC)nc(SCCOC(=O)COc2ccc(Cl)cc2Cl)n1 | 17.5 | -15.4 | -17.5 | 0.775
CCOc1cc(C)c(Cl)cc1S(=O)(=O)n1cnc2ccccc21 | 0.3 | -38.8 | -0.3 | -5.67*
CC1C(=NO)C(C)C(c2ccc(N(C)C)cc2)NC1c1ccc(N(C)C)cc1 (stereo not drawn) | -6.4 | -4.7 | 6.4 | /
COc1ccccc1N1CCN(C(=O)c2ccccc2Oc2ccccc2)CC1 | -32.3 | -34.3 | 32.3 | -4.73*
COC(=O)c1sccc1NC(=O)c1sccc1C | 15.9 | 94.1* | -15.9 | -0.677
CCN(CC)S(=O)(=O)c1cccc(-c2nnc(SCCOc3ccccc3C)o2)c1 | / | / | / | -4.73*
COC(=O)CCS(=O)(=O)c1ccc(Cl)c(Cl)c1 | -15.1 | 94.8* | 15.1 | 0.334
CN(C(=O)CSc1nc(-c2ccccc2)cn1N)C(c1ccccc1)c1ccccc1 | -18.4 | -49.1 | 18.4 | -6.52*
Cc1nccn1CC(O)Cn1c2ccccc2c2ccccc21 (stereo not drawn) | -46.4 | -23.3 | 46.4* | 0.259
CCOC(=O)c1cccc(Nc2nc(C)cc(C)n2)c1 | -1.6 | 82.7* | 1.6 | -0.693
CCc1cccc(CC)c1NC(=O)CN1CC(C)SC1=NC1CCCCC1 (stereo not drawn) | -3.4 | -3.3 | 3.4 | -5.27*
COc1ccc(-c2nc3c(c(=O)[nH]c(=O)n3Cc3ccccc3)n2C)cc1 | 1.7 | -3.6 | -1.7 | 0.419
O=C(NCCCCc1ccccc1)C1CC(c2cc(C(F)(F)F)cc(C(F)(F)F)c2)=NO1 (stereo not drawn) | / | / | / | -1.63
CC(C)CNS(=O)(=O)c1ccc(S(=O)(=O)NC2CCOC(C)(C)C2)cc1 (stereo not drawn) | -5.4 | -20.6 | 5.4 | 0.332
COc1cc(NC(=O)CSc2nc3ccccc3cc2Cc2ccccc2)cc(OC)c1 | 0.9 | -55.4 | -0.9 | -3
C=CCc1ccc(OCCOc2cccc3ccc(C)nc23)c(OC)c1 | -21.5 | -0.3 | 21.5 | -2.09
N#C/C(=C/c1ccc(Sc2nc3ccccc3[nH]2)o1)c1cccc(F)c1 | -8.0 | -0.3 | 8.0 | -4.45*
SMILES | NFkB transloc inh | IL1B cytotox | NFkB transloc pot | Cav3 T inh
CCCCCC#CCC#CCC#CCC#CCCCC(=O)O | / | / | / | -0.511
CC(=O)n1cc([C@H]2C=C(C(=O)N3CCOCC3)O[C@@H](OCCCCO)C2)c2ccccc21 | / | / | / | 0.176
O=C1COc2ccc(C(=O)CSc3nnc(Cc4cccs4)n3-c3ccc(Cl)cc3)cc2N1 | 9.2 | -16.5 | -9.2 | -3.89*
O=C1c2cccc3c(N4CCCCC4)ccc(c23)C(=O)N1c1ccccn1 | -3.1 | 17.0 | 3.1 | -6.92*
Cc1ccc(C2=Nc3ccccc3NC(C)(c3ccc(C)o3)C2)o1 (stereo not drawn) | -16.1 | 14.2 | 16.1 | -5.26*
Cc1cc(CNC(=O)C2(C(F)(F)F)CC(CCCO)CCCO2)nn1C (stereo not drawn) | / | / | / | -0.0221
Cc1ccc2c(CC(=O)NCc3ccc4c(c3)OCO4)coc2c1 | -1.9 | 10.1 | 1.9 | -4.63*
Cc1cc(C(=O)CSc2nc3ccccc3c(=O)n2C)c(C)n1Cc1ccc2c(c1)OCO2 | -15.4 | -17.4 | 15.4 | -0.298
CN(C)S(=O)(=O)c1cc([N+](=O)[O-])ccc1N1CCCCCC1 | -11.0 | 19.7 | 11.0 | -2.76
C=CCn1c(SCc2ccc(C#N)cc2)nnc1-c1cccc(Cl)c1 | -16.6 | -27.5 | 16.6 | -4.92*
Cc1cc(Nc2ccccc2)n(-c2ccccc2)n1 | 6.3 | 0.8 | -6.3 | -8.36*
O=C(Nc1ccccc1)c1ccc(N2CCN(c3ccccn3)CC2)c(S(=O)(=O)N2CCOCC2)c1 | -9.3 | 21.4 | 9.3 | -1.6
NC(=O)C1CCN(C(=O)c2ccc(NC3=NC4CS(=O)(=O)CC4S3)cc2)CC1 (stereo not drawn) | -10.3 | 15.8 | 10.3 | 0.0515
CS(=O)(=O)N(CCc1ccccc1)CC(=O)Nc1ccc(OCc2ccccc2)cc1 | -9.1 | 4.1 | 9.1 | -4.2*
COc1ccc(N2C(=O)CCC(C(=O)O)C2c2ccc(F)cc2)cc1 (stereo not drawn) | -13.9 | -143.8 | 13.9 | 0.0925
CC1CN=C(N(C(=O)Nc2ccccc2)C(C)C)S1 (stereo not drawn) | -1.1 | -121.7 | 1.1 | -0.303
Cc1ccc(C)c(S(=O)(=O)Nc2ccccc2C(=O)Nc2ccccc2N2CCOCC2)c1 | -5.5 | -15.9 | 5.5 | -4.9*
Cc1nn(C)c(C)c1S(=O)(=O)NC1CCCc2ccccc21 (stereo not drawn) | -29.2 | -3.7 | 29.2 | -0.161
Cc1cccc(NC(=O)c2cc(NC(=O)C3CCCCC3C(=O)O)ccc2N2CCCCC2)c1 (stereo not drawn) | / | / | / | -4.03*
N#Cc1c(-c2ccccc2)c(-c2ccccc2)n(Cc2ccco2)c1NC(=O)c1cccs1 | / | / | / | -8.9*
Cc1cc(NC(=O)CCC(=O)N(c2ccc(F)cc2)C2(C(=O)NC3CCCCC3)CCCC2)no1 | -15.8 | 0.0 | 15.8 | -3.67*
Cc1ccc(S(=O)(=O)N(CC(=O)NCCSc2ccccn2)c2cc(C)cc(C)c2)cc1 | 14.3 | -25.6 | -14.3 | -6.42*
CC(=O)c1ccccc1OCC(O)CN1CCN(C(c2ccccc2)c2ccccc2)CC1 (stereo not drawn) | -11.1 | -28.4 | 11.1 | -7.09*
Cc1ccc(Sc2ncccc2COC(=O)Nc2ccccc2)cc1 | -13.9 | -13.0 | 13.9 | -2.71
COc1ccc(NC(=O)[C@H](CCS(C)(=O)=O)N2Cc3ccccc3C2=O)c(OC)c1 | -24.6 | -2.2 | 24.6 | -0.336
SMILES | NFkB transloc inh | IL1B cytotox | NFkB transloc pot | Cav3 T inh
CCC(c1nnnn1C1CCCC1)N(Cc1cccs1)Cc1cc2cc(C)ccc2[nH]c1=O (stereo not drawn) | 5.3 | 12.9 | -5.3 | -1.06
C#CCNC(=O)C1=C[C@@H](c2ccc(C(F)(F)F)cc2)C[C@@H](OCCCCO)O1 | / | / | / | -0.591
COc1ccc(C2=CC(=O)OC3(CCCC3)O2)cc1 | -31.9 | -100.0 | 31.9 | 0.0137
COc1ccc(C2C(=O)N(C3CCCCC3)CC(=O)N2Cc2ccco2)cc1 (stereo not drawn) | -4.7 | -34.5 | 4.7 | 2.3
Cc1ccc(N(CC(=O)Nc2ccccc2C(=O)NCc2ccco2)S(=O)(=O)c2ccccc2)cc1C | -10.9 | 8.7 | 10.9 | -6.04*
CCOP(=O)(OCC)c1nc(/C=C/c2ccccc2)oc1NCc1ccc(OC)cc1 | 13.2 | -39.5 | -13.2 | -5.63*
O=C(CSc1nnc(Cc2cccs2)n1-c1ccccc1)NCc1ccc2c(c1)OCO2 | 10.2 | -9.9 | -10.2 | -4.65*
CCOC(=O)c1[nH]c(C)c(C(=O)N2CCN(c3cccc(Cl)c3)CC2)c1C | / | / | / | -1.22
